Assay outcomes: PubChem, National Center for Advancing Translational Sciences (NCATS)
Only some compounds are listed: those with a hit (about 8.7% of all), similar ones and a draw of the others.
G9a block – blocks human histone lysine methyltransferase G9a. Potency, µM (doses to about 102 µM), without a hit: at the highest dose activity, negative = inhibition, actives largely listed as inhibitors. Q96KQ7. AID 504332. 350,000 compounds, 8.8% hits. G9a H3K9 monomethylation, AlphaScreen, 2 h; also: % is scaled to controls: 0 for no effect and ±100 for the full control effect; nearly all actives have a fitted effect of over 75% in size
Target sequence (Q96KQ7 913-1193 limits assumed): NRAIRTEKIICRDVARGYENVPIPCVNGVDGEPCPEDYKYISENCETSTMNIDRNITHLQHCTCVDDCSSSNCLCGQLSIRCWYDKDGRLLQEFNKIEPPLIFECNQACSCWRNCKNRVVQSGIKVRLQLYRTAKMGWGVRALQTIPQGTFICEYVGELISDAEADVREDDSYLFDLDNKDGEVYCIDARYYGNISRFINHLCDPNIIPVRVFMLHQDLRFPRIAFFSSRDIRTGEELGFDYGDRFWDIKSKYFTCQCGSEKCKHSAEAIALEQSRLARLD
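G9a (20 nM) preincubated 15 min RT with compounds, then 500 nM biotinylated H3K9 peptide and 20 uM SAM added; 2 h RT reaction. Monomethyl-H3K9 product detected by AlphaScreen with anti-H3K9me1 antibody, streptavidin donor and anti-rabbit IgG acceptor beads.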
12-LOX inh – ALOX12 (human) lipoxygenase inhibition. purified 12hLO, xylenol orange hydroperoxide absorbance. AID 1671190. Potency, µM (titrated, usually from 108 µM), for the others: at the top dose activity change, negative = inhibition, usual class: inhibitors. 580,000 compounds, 1.1% hits; also: % is scaled to controls: 0 for no effect and ±100 for the full control effect
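Purified human 12hLO at 150 nM in 25 mM Hepes, 0.01% Triton X-100, pH 7.0, preincubated 15 min at room temperature with compound. Reaction started with 40 uM arachidonic acid, 30 min at room temperature. Hydroperoxide measured by Fe-xylenol orange, 573/405 nm absorbance ratio.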
HP1b chromo inh – inhibitors of HP1-beta chromodomain binding to methylated histone tails; P83916; AlphaScreen HP1-beta / biotin-H3K9me3 peptide binding; Potency, µM (top dose mostly 114 µM), inactives show at the highest dose activity change, negative = inhibition, hits mostly inhibitors; 390,000 compounds, 0.56% hits; also: nearly all actives have a fitted effect of over 70% in size
Target sequence (P83916 whole entry, looked up): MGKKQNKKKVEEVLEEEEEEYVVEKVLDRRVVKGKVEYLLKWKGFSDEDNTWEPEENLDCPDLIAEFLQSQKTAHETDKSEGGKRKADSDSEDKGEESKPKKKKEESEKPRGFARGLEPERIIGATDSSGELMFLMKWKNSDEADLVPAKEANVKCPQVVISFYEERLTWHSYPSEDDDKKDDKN
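AlphaScreen: HP1-beta (50 nM) preformed 30 min with biotin-H3(1-18)K9me3 peptide (50 nM) in PBS pH 7.4, 0.01% Tween-20. Compound added for 30 min at RT, then streptavidin donor/nickel chelate acceptor beads (10 ug/mL) for 30 min.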
JMJD2A Tudor – blocks the human JMJD2A Tudor domain | AlphaScreen JMJD2A-Tudor / H3K4me3 peptide binding | Potency, µM (series often up to 114 µM), for the others: at the highest dose activity change, negative = inhibition, most hits filed as inhibitors | 390,000 compounds, 4.4% hits; also: % is scaled to controls: 0 for no effect and ±100 for the full control effect; nearly all actives have a fitted effect of over 50% in size
BAZ2B inh – blocks human BAZ2B; Q9UIF8; AlphaScreen BAZ2B-H3K14Ac peptide displacement; Potency, µM (doses to about 114 µM), inactives show at the highest dose activity change, negative = inhibition, most hits filed as inhibitors; 360,000 compounds, 4.4% hits; also: % is scaled to controls: 0 for no effect and ±100 for the full control effect; nearly all actives have a fitted effect of over 60% in size
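Protein-peptide AlphaScreen: BAZ2B 50 nM, b-H3K14Ac 50 nM, 1x PBS pH 7.4 + 0.01% Tween-20. Preincubation 30 min RT; cpd 30 min RT (top 110 uM); beads 20 min RT, light-protected.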
Sfp PPTase inh – Sfp phosphopantetheinyl transferase inhibition | Potency, µM, for the others: largest response in the series, negative = inhibition, hits mostly inhibitors | AID 1490 | Biochemical Sfp PPTase activity, qHTS | 310,000 compounds, 3.5% hits | Q9F4F7;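 also: the enzyme is Sfp with the accession as filed and its product quenches rhodamine fluorescence; 0% = enzyme reaction without inhibitor and -100% = no enzyme wells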
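Buffer: 50 mM Hepes-Na pH 7.6, 10 mM MgCl2, 0.01% Nonidet P-40, 0.01% BSA. Enzyme 15 nM, pre-exposed to compound 15 min; substrates then added and fluorescence change tracked over 30 min.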
Numbers without * were called inactive; ? = inconclusive; nt = no result shown; [ ] = another dose, or the depositor's remark. Calls follow the shape of the dose curve; as a rule, active = well fitted curve in the direction sought with a large enough effect; inconclusive = small, poorly fitted or top-dose-only effect, or another doubt; inactive = no such curve, though single readings can be large; an effect the other way counts as inactive or inconclusive. Potency is read from the fitted curve at half-maximal effect.

SMILES	G9a block	12-LOX inh	HP1b chromo inh	JMJD2A Tudor	BAZ2B inh	Sfp PPTase inh
Cc1occc1-c1nnc(SCC(=O)c2ccc3c(c2)OCCO3)n1CC1CCCO1 (stereo not drawn)	11.4%[12.7 µM]	-4.8%	38.6%	-24.9%	-21.1%	-2.0%
CN1Cc2c(cc(N3CCOCC3)nc2-c2ccccc2OC(F)(F)F)C1=O	nt	14.9%[176 µM]	nt	nt	nt	nt
COCCNC(=O)NC(=O)CN(Cc1ccccc1)c1cccc(C)c1	nt	26.3%	nt	nt	nt	nt
O=C(NCc1n[nH]c(=S)n1-c1ccc(F)cc1)c1ccc(S(=O)(=O)N2CCCC2)cc1	?	?	18.7%	28.2µM*	-3.3%	-28.0%
CN(C)c1cccc(C(=O)NCc2ccccc2Cl)c1	-47.2%	4.3%	-1.9%	?	50.1µM*	-4.8%
CC(NC(=O)CC(C)(C(=O)O)c1ccccc1)c1ccc(F)c(F)c1 (stereo not drawn)	nt	60.9%	nt	nt	nt	nt
CC1=NN(c2ccccc2)C(=O)/C1=C/c1cc(C)n(C2CC2)c1C	7.0%[12.7 µM]	-6.4%	25.9%	-34.6%[11.4 µM]	?	18.7%
CC(=O)NC1(C)CCN(Cc2ccc(-c3cccc(F)c3)cc2)C1 (stereo not drawn)	nt	50.1µM*	nt	nt	nt	nt
COc1ccc(OC)c(C(=O)NC(CC(N)=O)c2ccc(N3CCCCCC3)c([N+](=O)[O-])c2)c1 (stereo not drawn)	?	-18.7%	-6.5%	?	50.1µM*	3.5%
Cc1cc(N2CCN(c3ncccn3)CC2)nc2c(C)cccc12	32.6%	nt	59.3%	12.9%	70.4%	-8.7%
CN(C)c1ccc(C=Nc2ccc(F)cc2)cc1	nt	68.6%	nt	nt	nt	nt
O=C(Cc1c(F)cccc1Cl)Nc1cc(S(=O)(=O)N2CCCCC2)ccc1N1CCOCC1	-4.0%[12.7 µM]	0.0%	2.1%	-18.7%	-8.5%	6.5%
Cc1ccc(NC(=S)NNC(=O)CCn2cc(C)cn2)cc1	50.1µM*	27.6%	28.6%	-10.8%	-1.7%	5.3%
C/C(=N\NS(=O)(=O)c1ccccc1)c1cc(Cl)cc(Cl)c1O	44.7µM*	?	5.4%	-30.1%	?	13.4%
CC(C)OC(=O)CNc1n[nH]c(=S)[nH]c1=O	25.1µM*	-10.4%	5.6%	79.4µM*	-21.4%	44.7µM*
NS(=O)(=O)c1ccc(NC(=S)Nc2ccc(S(=O)(=O)Nc3nccs3)cc2)cc1	nt	-23.8%	nt	nt	nt	nt
CN(C)/N=C/C=C1\CC/C(=C\c2ccc(F)c(F)c2)C1=O	nt	-15.8%	23.5%	?	nt	nt
COc1cccc(NC(=O)CN(C)C(=O)c2cccc(NS(=O)(=O)c3ccccc3)c2)c1	-4.1%[12.7 µM]	17.3%	23.1%	-8.8%	11.3%	nt
Cc1sc(NC(=O)CCl)c(C(=O)c2ccccc2)c1C	?	?	?	20µM*	?	22.4µM*
O=C1C(=O)N(CCOCCO)C(c2ccccn2)/C1=C(\O)c1ccccc1 (stereo not drawn)	17.8µM*	?	14.0%	?	?	-11.8%
COc1ccccc1C1CN(c2ccccc2)N=C1c1cccs1 (stereo not drawn)	365.3%	6.31µM*	326.8%	148.8%	179.6%	-2.4%
CCCCc1ccc(-n2nc3cc(C)c(NC(=O)Cc4ccccc4)cc3n2)cc1	1.41µM*	?	9.8%	50.1µM*	?	nt
Cc1nc(NC(=O)c2ccco2)sc1-c1csc(Nc2ccc(Cl)cc2)n1	11.9%[0.501 µM]	?	-7.7%	?	?	2.3%
CCc1ccccc1NC(=O)CN1CCN(C(=O)CN(C)Cc2cnn(-c3ccccc3)c2)CC1	nt	2.3%	nt	nt	nt	nt
S=c1nc[nH]c2c1cnn2-c1ccccc1	nt	7.7%	40.2%	-9.6%	-2.3%	17.8µM*
SMILES	G9a block	12-LOX inh	HP1b chromo inh	JMJD2A Tudor	BAZ2B inh	Sfp PPTase inh
CCN1CCC(O)C(C)C1C (stereo not drawn)	nt	-24.0%	nt	nt	nt	nt
CCOc1ccc(-c2nc3c(c(SCC(=O)Nc4ccccc4C)n2)Cc2ccccc2O3)cc1	-29.6%[59 µM]	-22.3%	24.6%	-7.0%	-7.4%	nt
CSc1nc(-c2ccco2)nn1C(=O)c1ccco1	39.8µM*	143.6%	64.5%	-5.0%	9.4%	?
[O-]/C(=C(\C(=S)Nc1ccc(SC(F)F)cc1)[n+]1cccc(CO)c1)c1ccc(Cl)s1	25.1µM*	-6.8%	-12.8%	?	31.6µM*	?
CC(C)OC(=O)CCNC(=O)c1ccccc1-c1ncc(-c2ccccc2)o1	nt	1.3%	nt	nt	nt	nt
CCCN(CC1CCOC1)C(=O)CCCc1ccccc1 (stereo not drawn)	nt	28.3%	nt	nt	nt	nt
CCOC(=O)C1=C(C)NC2=C(C(=O)CCC2)C1c1ccc(N(C)C)cc1 (stereo not drawn)	?	23.7%	-5.9%	-32.1%	-35.0%	17.9%
Cc1cc2nn(-c3ccccc3)nc2cc1NC(=O)Cc1ccc(Cl)cc1	14.1µM*	-16.2%	29.0%	-8.8%	-20.2%	nt
Cc1cc(C(=O)NCC(C)C)c2c(C3CCNCC3)noc2n1	nt	3.4%[6.33 µM]	nt	nt	nt	nt
COc1cc(/C=N/n2c(-c3ccccc3)n[nH]c2=S)cc(OC)c1OC	nt	28.2µM*	?	5.01µM*	-5.4%	-10.5%
O=C1C2CC=C(Cl)CC2C(=O)N1CN(Cc1ccco1)CN1C(=O)C2CC=C(Cl)CC2C1=O (stereo not drawn)	50.1µM*	-3.4%	31.9%	-25.1%	50.1µM*	-6.4%
